92 compounds from PubChem BioAssay AID463173 (ICCB-Longwood Screening Facility, Harvard Medical School, 2010) can be followed below.

About 4,300 (8.3%) of roughly 52,000 compounds were called active. The full list was thinned out, with actives kept by preference. Unmarked numbers belong to inactive results. Rule as the data show it: active = survival mostly below about 52% (no sharp cut-off); inactive = mostly above about 56%.

This test relates to DeltatarO mutant. In words: growth inhibition of S. aureus wild type versus tarO mutant, primary screen, teichoic acid synthesis inhibitors, RN4220, OD600 (AID 463173). As to conditions: OD600, 18 h, hits give low values, screened at 18.75 µg/mL (by protocol).
As to `CCOc1ccccc1-c1nc(SCC(=O)c2ccc(OC)c(Br)c2)n[nH]1`, the survival is 53%.
In the case of `CCOC(=O)c1cc2c(=O)n3ccccc3nc2n(Cc2ccco2)c1=NC(=O)c1ccc(F)cc1`, the survival was 43% (active).
Regarding `Cc1ccc(-c2noc(-c3nnn(CC(=O)Nc4cc(Cl)ccc4C)c3N)n2)cc1`, the survival was 80%.
With `COC(=O)C1(C(C)C)NC(c2ccccc2OC)C2C(=O)N(C)C(=O)C21` (configuration not stated), the survival was 84%.
The result for `Cc1ccc(Cc2cn3cc(-c4ccccc4)nc3s2)cc1` reads 66%; that for `COc1ccc(OC)c(CNc2ncc(-c3ccc(Cl)cc3)n2C)c1`, 25% (active); that for `CCOc1ccc(Br)cc1CNCCSc1nnnn1-c1ccccc1`, 23% (active).
On to `Cc1ccc2nc(/C(C#N)=C/c3ccc(-c4ccc(F)cc4F)o3)[nH]c2c1`, for which the survival was 11% (active).
As to `Cc1csc2nc(-c3cccc(NC(=O)c4ccccc4F)c3)cn12`, the survival was 126%.
For the compound `CCOc1ccc(NC(=O)CSc2oc(-c3ccco3)nc2S(=O)(=O)c2ccccc2)cc1`, the survival is 101%.
As for `Cc1ccccc1Nc1c(-c2ccc(N3CCOCC3)cc2)nc2ncccn12`, the survival is 83%.
As for `COc1ccc(OC)c(CNS(=O)(=O)c2ccc3[nH]c4c(c3c2)CCCCC4)c1`, the survival is 79%.
In the case of `Cc1ccccc1-c1ncnn1-c1sc2c(c1C#N)CCCCC2`, the survival was 72%.
With `CCc1ccc(CNCc2c(C(=O)O)n(Cc3ccc(C)cc3)c3cc(C)ccc23)cc1`, the survival is 14% (active).
As to `O=C(NCCc1ccc(Cl)cc1)c1ccc2c(c1)N(Cc1ccc(F)cc1Cl)C(=O)CS2`, the survival is 49%.
Regarding `O=S(=O)(NCc1csc(-c2ccccc2)n1)c1ccccc1`, the survival is 70%.
As to `Cc1ccc(NC(=O)C2CCCN2S(=O)(=O)c2cccc3nsnc23)c(C)c1` (configuration not stated), the survival is 78%.
Regarding `COc1ccc(NCc2nc3ccccc3n2CCOc2ccccc2C)cc1`, the survival was 32% (active).
The result for `CCOC(=O)c1c(C)[nH]c(C)c1S(=O)(=O)N(C)CC(=O)N1CCN(c2cccc(C)c2C)CC1` reads 84%.
For `Cc1ccc(S(=O)(=O)c2[nH]c(-c3ccccc3)nc2SCC(=O)O)cc1`, the survival was 78%.
Take `Cc1ccc(CN(CC(=O)NC2CCCC2)C(=O)CSc2nnc(COc3ccccc3)o2)cc1`: the survival is 80%.
Turning to `COC(=O)c1ccc(NC(=O)Cn2c(=O)oc3ccccc32)cc1`, the survival is 69%.
Next, `COc1cccc(-n2cc(C(=O)Nc3cccc(C(F)(F)F)c3)c3ccccc3c2=O)c1`: 61%; `Cc1ccc(Nc2c(-c3c[nH]c4ccccc34)nc3ccccn23)cc1`: 114%.
`CC(=O)Nc1ccccc1OCc1cc(=O)n2c3c(sc2n1)CCCC3`: the survival was 120%.
For the compound `Cc1oc(-c2cccc(Cl)c2)nc1CN1CCC(C(=O)NC(C)c2ccccc2)CC1` (configuration not stated), the survival was 85%.
With `CC(=O)OC1=CN(Cc2ccccc2)S(=O)(=O)c2ccccc21`, the survival is 71%.
With `Nn1c(SCCC(=O)O)nnc1-c1ccccc1`, the survival is 83%.
As to `CCOC(=O)c1cnc2ccccc2c1Nc1ccc(N2CCOCC2)cc1`, the survival was 63%.
The result for `Cc1c(NC(=O)Nc2ccc(Cl)c(C(F)(F)F)c2)c(=O)n(-c2ccccc2)n1C` reads 124%; that for `CCOc1ccc(NC(=O)CSc2nc3ccsc3c(=O)n2CC)cc1`, 89%.
For `CCCNC(=O)c1ccc2c(c1)ncn2-c1ccc(C)cc1C`, the survival was 75%.
`O=C(CSc1ncc2c(n1)-c1cc(Cl)ccc1N(Cc1ccccc1)S2(=O)=O)NCCc1ccccc1`: the survival was 89%.
The result for `CCC1CN(C(=O)Nc2cccc3c2CCCC3)c2cc(Cl)ccc2O1` (configuration not stated) reads 44% (active); that for `Cc1ccc(NC(=O)NCc2ccc3c(c2)CCN3C(=O)c2ccccc2)c(Cl)c1`, 82%; that for `NC(=O)CSc1nc2cc3c(cc2c(=O)n1CCCCCC(=O)NCc1ccc2c(c1)OCO2)OCO3`, 81%.
Regarding `COc1cc(S(=O)(=O)NCCc2c(C)[nH]c3ccccc23)c(C)cc1C`, the survival is 56%.
For `Cn1cnc2c(=O)oc3ccc(S(=O)(=O)N4CCN(c5cccc(Cl)c5)CC4)cc3c21`, the survival was -5% (active).
Consider `O=C(CSc1nc(-c2ccccc2)nc2c1CCCC2)c1ccc(Cl)cc1`, for which the survival is 76%.
Consider `COc1ccc(C2CC(=O)c3cc(-c4nc(-c5ccc(Cl)cc5)c(C)s4)c(=O)[nH]c3C2)cc1` (configuration not stated), for which the survival was 70% (active).
Regarding `Cc1ccc2c(=O)cc(C(=O)Nc3ccc(S(=O)(=O)N4CCC(C)CC4)cc3)oc2c1C`, the survival is 60%.
In the case of `Cc1ccc(Cl)cc1N1CCN(C(=O)Cn2cnc3sc(C)c(S(=O)(=O)N4CCC(C)CC4)c3c2=O)CC1`, the survival was 47% (active).
Turning to `CCC(=O)N1CCc2cc(Br)cc(S(=O)(=O)NCCc3ccc(OC)c(OC)c3)c21`, the survival is 52%.
On to `CCOC(=O)C1CCCN(CC(=O)N2CCCc3c2c(=O)oc2ccc(OCc4ccccc4)cc32)C1` (configuration not stated), for which the survival is 121%.
On to `O=C(O)CSc1nc2ccccc2nc1N1CCCCC1`, for which the survival was 56%.
Next, `O=C(Cn1nnc2sc(-c3ccccc3)cc2c1=O)Nc1cccc(C(F)(F)F)c1`: 40%; `CCCCNC(=O)c1cc(-c2ccc(Cl)c(Cl)c2)on1`: 45% (active).
Regarding `CCc1cc2c(cc3c(=O)n(CCCC(=O)NCc4cccc(Cl)c4)ncn32)s1`, the survival is 67%.
The result for `COc1ccc(NC(=O)Cn2cc(C(=O)C3CCCCC3)c3ccccc32)cc1` reads 71%.
For `COc1cc(OC)c(C2C(C(=O)Nc3ccccc3)=C(C)Nc3ncnn32)cc1OC` (configuration not stated), the survival is 72%.
As for `Clc1ccc(CN2CCc3nc(Nc4ccc5c(c4)OCCO5)ncc3C2)cc1`, the survival was 94%.
Consider `COc1ccc(-c2noc(-c3ccc(NC(C)c4ccccc4)c([N+](=O)[O-])c3)n2)cc1OC` (configuration not stated), for which the survival is 65%.
For `CCOC(=O)c1c(NC(=O)c2cc(CC(C)C)on2)sc(C(C)=O)c1C`, the survival is 54% (active).
`Cc1cc(-c2ccccc2)nc2cc(C(=O)Nc3ccc(Cl)c(Cl)c3)nn12`: the survival is 52%.
Turning to `Cc1ccccc1Cn1c(CN2CCC(C(=O)NCc3ccc(Cl)cc3)CC2)cc2ccccc21`, the survival is 67%.
Take `Cc1ccc(COC(=O)c2[nH]c3c(c2C)C(=O)CC(c2ccc(N(C)C)cc2)C3)cc1` (configuration not stated): the survival is 77%.
For `Cc1ccc(NC(=O)C2CCCN(S(=O)(=O)c3ccc(F)cc3)C2)cc1` (configuration not stated), the survival is 65%.
Regarding `CCN(C(=O)c1cc2c(=O)oc3ccc(C)cc3c2s1)c1cc(OC)ccc1OC`, the survival was 78%.
As for `CCOc1ccc(NC(=O)CSc2oc(-c3ccc(F)cc3)nc2S(=O)(=O)c2ccc(C)cc2)cc1`, the survival is 63%.
Regarding `CC(=O)N1c2ccc(S(=O)(=O)N3CCN(c4cc(Cl)ccc4C)CC3)cc2CC1C` (configuration not stated), the survival was 87%.
`COc1ccc(C(=O)CN2CCN(S(=O)(=O)c3ccc(C(C)C)cc3)CC2)cc1`: the survival is 81%.
For `CCCCNC(=O)CCCn1c(=O)c2ccccc2n(Cc2cccc(Cl)c2)c1=O`, the survival is 100%.
The result for `CC(C)c1ccc(Nc2c(-c3ccccc3O)nc3cnccn23)cc1` reads 55%; that for `CCOc1ccc(-c2cc(CCCC(=O)NCCc3ccc(OC)c(OC)c3)no2)cc1`, 91%.
As to `COC(=O)c1cc2sc(Cl)cc2n1Cc1c(C)cc(C)cc1C`, the survival is 98%.
`COc1ccc(CCNC(=O)CCc2c(C)nc3c(c(C)nn3-c3ccc(C)cc3)c2C)c(OC)c1`: the survival is 107%.
Turning to `Cc1cccc(Cn2c(C)c(C)c3cc(C(=O)NCc4ccco4)ccc32)c1`, the survival was 94%.
Regarding `Cc1ccccc1CNC(=O)Nc1ccc2c(c1)N(C)C(=O)c1ccccc1S2`, the survival was 63% (active).
Consider `O=C1CSC(c2ccccc2)N1Nc1nc(N2CCOCC2)nc(N2CCOCC2)n1` (configuration not stated), for which the survival was 101%.
Take `O=C1c2[nH]nc(-c3ccccc3O)c2C(c2cccc(O)c2)N1Cc1ccncc1` (configuration not stated): the survival is 103%.
As to `Cc1cccc(NC(=O)Cn2nc(N3CCN(c4ccccc4)CC3)ccc2=O)c1C`, the survival is 87%.
With `O=C1CC(c2ccccc2)Cc2[nH]c(=O)c(C(=O)Nc3cccc(F)c3)cc21` (configuration not stated), the survival was 89%.
Next, `Cc1ccc(CNC(=O)CCCn2c(=O)c3ccccc3n(CC(=O)Nc3ccc(C)c(C)c3)c2=O)cc1`: 78%.
The result for `COc1ccc(NC(=O)c2cc(C3CC3)nc3c2c(C)nn3-c2ccccc2)cc1` reads 53%; that for `O=C(NCC12CC3CC(CC(C3)C1)C2)c1cc2nc(-c3ccc(Cl)cc3)cc(C(F)(F)F)n2n1`, 31% (active).
Turning to `COc1ccc(Cl)cc1N(C)C(=O)c1ccc2c(=O)n3c(nc2c1)CCCCC3`, the survival is 76%.
The result for `CCN(CC)c1ccc(NC(=O)CCc2c(C)nc3ncnn3c2C)c(C)c1` reads 115%.
With `Cc1cccc(Cn2c(SCc3ccc(C(=O)NCCc4ccccc4)cc3)nc3cccnc32)c1`, the survival was 115%.
For the compound `CCOc1ccc(CNC(=O)c2cccc(NC(=O)N3CCSc4ncccc43)c2)cc1OC`, the survival was 92%.
As for `Cc1ccc2cc(C(c3nnnn3C3CCCC3)N3CCCc4ccccc43)c(=O)[nH]c2c1` (configuration not stated), the survival is 97%.
Next, `COc1cc2nc(C3CCC3)n(NC(=O)c3ccco3)c(=O)c2cc1OC`: 82%.
Turning to `Cc1oc(-c2cccc(Cl)c2)nc1CSCC(=O)O`, the survival was 75%.
The result for `COc1ccc(Nc2nc(-c3ccccc3)c3cc(Br)ccc3n2)cc1` reads 23% (active); that for `CCCSc1oc(-c2cccs2)nc1S(=O)(=O)c1ccc(Cl)cc1`, 65%; that for `Cc1ccc(C)c(Cn2nc(-c3cc(C)ccc3C)ccc2=O)c1`, 44%.
Turning to `COc1cc(CN(C(=O)Nc2cccc(Cl)c2)c2ccccn2)cc(OC)c1OC`, the survival was 68%.
With `CCc1ccc(OCC(=O)Nc2ccc(Cl)c(-c3nc4cc(C)cc(C)c4o3)c2)cc1`, the survival is 35% (active).
The result for `CCn1cc(C(=O)OCC(=O)Nc2cccc(C(C)=O)c2)c(=O)c2ccc(C)nc21` reads 84%.
As for `Nc1c(-c2nc(-c3ccc(Cl)cc3)no2)nnn1-c1ccc(C(F)(F)F)c(Cl)c1`, the survival was 75%.
As to `COc1cc(OC)cc(C(=O)Nc2ccccc2-c2nc3ccccc3s2)c1`, the survival is 17% (active).
As for `COc1ccc(-c2[nH]c(-c3cccc(OC)c3)nc2SCC(=O)Nc2ccc3c(c2)OCO3)cc1`, the survival was 55%.
In the case of `COC(=O)CSc1nc2ccccc2s1`, the survival is 94%.
